Assay results reported in PubChem BioAssay AID1918 (Vanderbilt High Throughput Screening Facility, 2009).
Hit rate of the full screen: of about 130,000 compounds, about 2,500 (1.9%) were called active.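 The calls were made as follows: active = signal ratio slope over the read window, or its plate-corrected B-score, at least 3 SD from the plate mean, either direction; inactive = the rest.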 Shown is part of a subset that was picked to be rich in actives.

Target: ATP-sensitive inward rectifier potassium channel 1 (Homo sapiens) (UniProt P48048)
Sequence (P48048 whole entry, looked up): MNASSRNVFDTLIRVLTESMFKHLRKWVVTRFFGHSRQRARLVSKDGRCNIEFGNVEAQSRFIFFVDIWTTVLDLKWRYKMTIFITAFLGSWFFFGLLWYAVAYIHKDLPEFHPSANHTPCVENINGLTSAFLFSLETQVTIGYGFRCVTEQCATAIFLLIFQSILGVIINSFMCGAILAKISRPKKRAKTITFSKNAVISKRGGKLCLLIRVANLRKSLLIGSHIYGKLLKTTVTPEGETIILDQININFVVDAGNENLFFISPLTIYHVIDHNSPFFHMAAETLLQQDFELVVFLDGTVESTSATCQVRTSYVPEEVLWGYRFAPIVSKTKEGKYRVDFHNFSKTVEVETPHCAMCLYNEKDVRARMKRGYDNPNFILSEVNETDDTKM
Assay: ROMK potassium channel modulators, primary screen, cell-based, thallium flux, MLSMR library (AID 1918);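 also: B-score of the F/F0 ratio slope over 7 to 12 s after thallium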
Settings: Tet-inducible ROMK, thallium flux fluorescence; at 10 µM; actives lie on both sides

How did the B-score turn out when `COc1ccccc1N=Nc1c(O)[nH]c(=S)[nH]c1=O` was run?
The B-score was -2.66 (active).

With `O=c1[nH]c(=O)n(-c2ccccc2)c(O)c1C=NC12CN3CN(CN(C3)C1)C2` as the compound, how does the B-score read?
Its B-score is 0.583 (inactive).

How did the B-score turn out when `CN(C)/C=C(\C=[N+](C)C)c1[nH]ncc1[N+](=O)[O-]` was run?
The B-score was 0.157 (inactive).

With `COc1ccc(NC(=O)N2CCC3(CC2)OCCO3)c(OC)c1` as the compound, how does the B-score read?
Its B-score is -0.624 (inactive).

How did the B-score turn out when `CCCCCCCCCCCCn1ccc(=N)cc1` was run?
Its B-score is -10.9 (active).

Which B-score does the source give for `O=c1[nH]c(=O)n(CCc2ccccc2)c(O)c1/C=N/N1CCOCC1` here?
The B-score was 0.152 (inactive).

With `Cc1ccc(-c2cc(C(=O)N3CCC4(CC3)OCCO4)no2)cc1` as the compound, how does the B-score read?
The B-score was 1.11 (inactive).

For `Cc1nc2ccccn2c1P(=S)(N1CCCCC1)N1CCCCC1`, which B-score is on record?
Its B-score is -3.59 (active).

How did the B-score turn out when `CCOCCc1c(O)[nH]c(=S)[nH]c1=O` was run?
Its B-score is -0.807 (inactive).

Which B-score does the source give for `Clc1ccc2nc3c(c(-c4ccccc4)c2c1)CNCC3` here?
Its B-score is -3.67 (active).

For `Cc1cc(/C=C2/C(=O)NC(=O)N(Cc3ccco3)C2=O)c(C)n1-c1ccc(C(=O)O)cc1`, which B-score is on record?
The B-score was 0.104 (inactive).

How did the B-score turn out when `O=C(COC(=O)Cc1ccccc1)Nc1ccc(F)cc1` was run?
The B-score was -0.767 (inactive).

For `CC1=C(C(=O)Nc2ccccc2)S(=O)(=O)CCO1`, which B-score is on record?
The B-score was 0.94 (inactive).

`COC(=O)N1C(c2ccccc2)C1c1ccccc1` (stereo not given) was tested. Which B-score did it give?
Its B-score is 0.0342 (inactive).

With `CCN1CCN(c2ccc([N+](=O)[O-])cc2C#N)CC1` as the compound, how does the B-score read?
The B-score was -0.443 (inactive).

How did the B-score turn out when `CC1=C2C(=O)C3C(CC=C4CC(OC5OC(O)C(O)C(O)C5CO)CCC43C)C2CCC12OC1CC(C)CNC1C2C` (stereo not given) was run?
Its B-score is -0.573 (inactive).

Which B-score does the source give for `O=C1N=c2ccccc2=C/C1=C\c1c(O)[nH]c(=S)[nH]c1=O` here?
Its B-score is 0.454 (inactive).

How did the B-score turn out when `Cc1cc(C=C2C(=O)NC(=O)NC2=O)c(C)n1-c1ccncc1` was run?
The B-score was -3.19 (active).

Which B-score does the source give for `CC(Cc1cccs1)NCc1ccc(Cl)cc1` (stereo not given) here?
Its B-score is 0.0543 (inactive).

How did the B-score turn out when `Cc1ccccc1N1C(=O)NC(=O)/C(=C\c2cc(C)n(C)c2C)C1=O` was run?
The B-score was 0.936 (inactive).

For `N=c1ccccn1Cc1ccccc1`, which B-score is on record?
The B-score was 2.77 (active).

`CC(C)c1ccc(-n2c(O)c(/C=N/N3CCOCC3)c(=O)[nH]c2=S)cc1` was tested. Which B-score did it give?
Its B-score is 0.913 (inactive).

How did the B-score turn out when `O=C(Cn1c(=O)n(CC2CS2)c2ccccc21)N1CCCCC1` (stereo not given) was run?
The B-score was 1.36 (inactive).

With `CCCOC(=O)C1C2c3ccccc3C(c3ccccc32)C1C(=O)O` (stereo not given) as the compound, how does the B-score read?
Its B-score is 0.827 (inactive).

For `CC(C)Oc1cccc(C(=O)C2CCCN(C3CCOCC3)C2)c1` (stereo not given), which B-score is on record?
The B-score was 0.0502 (inactive).

`CC(C)CN1CCN(Cc2ccccc2C(F)(F)F)CC1CCO` (stereo not given) was tested. Which B-score did it give?
Its B-score is -0.0138 (inactive).

`CSc1nc2ccc(C)cc2c(=O)n1-c1cccnc1` was tested. Which B-score did it give?
Its B-score is -0.218 (inactive).

How did the B-score turn out when `CNC(=O)O/N=C(\N)Cc1csc2ccccc12` was run?
The B-score was 0.164 (inactive).

For `O=C(Nc1cccc2ccccc12)N1CCC2(CC1)OCCO2`, which B-score is on record?
Its B-score is -0.682 (inactive).

Which B-score does the source give for `OC1/C(=C/c2ccc(C(F)(F)F)cc2)N2CCC1CC2` (stereo not given) here?
Its B-score is -1.88 (inactive).
